Our source for the Potency values is PubChem BioAssay (Tox21).

Several values for one entry are separate records, joined by “and”; a condition that tells them apart may be missing. Equal entries are not always repeated. Results filed as inconclusive are left out. A call without a number means that no potency is given here. Where a structure was tested more than once in an assay, its records may differ in their call. Activity calls are given as the source filed them. Calls follow the shape of the dose curve; as a rule, active = well fitted cell-killing curve with a large enough effect in the repeat runs; inconclusive = weak or mixed curves, or effect the other way; inactive = no such curve, though single readings can be large or run the other way.
Potency is read from the fitted curve at half-maximal effect.

The assay is described as follows: qHTS assay for identifying genotoxic compounds that show differential cytotoxicity against isogenic chicken DT40 cell lines with known DNA damage response pathways - wild type cell line (AID 743012). Also: nearly all actives have a fitted effect of over 60% in size. The settings on record: DT40 wild type chicken cells viability, CellTiter-Glo, 40 h; series mostly up to 68.4 µM. The source says:
U.S. Tox21 Program National Center for Advancing Translational Sciences [NCATS] NIH Chemical Genomics Center [NCGC] U.S. Environmental Protection Agency [EPA] National Institutes of Environmental Health Sciences [NIEHS] National Toxicology Program [NTP] U.S. Food and Drug Administration [FDA] Tox21 Assay Overview: DNA repair pathways play a critical role in cellular homeostasis by repairing DNA damage induced by endogenous processes and xenobiotics. Isogenic chicken DT40 cell lines deficient in different DNA repair pathways can be used to identify genotoxic compounds and aid in characterizing the nature of the DNA damage induced. Two DNA repair-deficient cell lines with disrupted genes, Rad54/Ku70 or Rev3, were used to screen the Tox21 10K compound library. Possible genotoxicity was based on the presence of a significant increase in cytotoxicity in one or more of the DNA repair-deficient cell lines compared to that observed in the parental DNA repair-proficient cell line. CellTiter Glo viability assay (Promega, Madison, WI) was used to measure cell viability in these cells after compound treatment. This assay includes the data from the wild type cell line.
Tox21 Assay Protocol Summary: 300 DT40 wild type cells in 5 uL/well were dispensed into white, solid-bottom 1536-well plates using a Multidrop Combi (ThermoFisher Scientific, Waltham, MA) dispenser. After the assay plates were incubated at 37 C/5% CO2 for approximately 0.5 hour, 23 nL of compounds dissolved in DMSO, positive controls or DMSO only was transferred into the assay plate by a pintool work station (Kalypsys, San Diego, CA). The assay plates were incubated at 37 C/5% CO2 for 40 hours. After 5 uL per well of CellTiter-Glo reagent was added into each well of the assay plates, the plates were incubated for 30 min at room temperature and the luminescence intensity of the plates was measured using a ViewLux (PerkinElmer, Shelton, CT) plate reader.
As for `O=[N+]([O-])O`, the Potency entry is “inactive and 42.1 µM (active)”.

On to `CCCCn1cc[n+](C)c1`, for which the Potency entry was “inactive”.

As to `CCCC[n+]1ccccc1`, the Potency result was “inactive”.

In the case of `CCCCCCCCCCCC(=O)O`, the Potency result is “inactive”.

As for `CC[N+](CC)(CC)CC`, the Potency entry is “inactive”.

For `CCOP(=S)(OCC)Oc1ccc2c(C)c(Cl)c(=O)oc2c1`, the Potency entry is “inactive and 17.2 µM (active)”.

In the case of `CCCC[n+]1cccc(C)c1`, the Potency result is “inactive”.

As for `Nc1ccc(-c2ccc(N)c(Cl)c2)cc1Cl`, the Potency was 54.5 µM (active).

For `O=C(O)C(Cl)(Cl)Cl`, the Potency entry was “inactive”.

`O=C(O)C(Cl)Cl`: the Potency entry was “inactive”.

Take `CCCC[N+]1(C)CCCCC1`: the Potency entry is “inactive”.

As to `CCCC[n+]1ccccc1C`, the Potency entry was “inactive”.

`CC(=O)O`: the Potency entry is “inactive”.

Turning to `Cc1cc(Cl)ccc1OCC(=O)O`, the Potency entry is “inactive”.

In the case of `Oc1ccccc1-c1ccccc1`, the Potency entry is “inactive”.

Turning to `O=P1(N(CCCl)CCCl)NCCCO1` (stereo not given), the Potency result was “inactive”.

In the case of `CCCn1cc[n+](C)c1`, the Potency result is “inactive”.

With `CN(C)[C@@H]1C(=O)C(C(N)=O)=C(O)[C@@]2(O)C(=O)C3=C(O)c4c(O)cccc4[C@@](C)(O)[C@H]3[C@H](O)[C@@H]12`, the Potency entry is “inactive and 68 µM (active) and 43.3 µM (active)”.

Consider `O=C(O)CC(O)(CC(=O)O)C(=O)O`, for which the Potency result was “inactive”.

In the case of `CC[N+]1(C)CCCC1`, the Potency entry was “inactive and 971 nM (active)”.

Regarding `C[C@]12CCC(=O)C=C1CC[C@@H]1[C@@H]2CC[C@]2(C)C(=O)CC[C@@H]12`, the Potency was 23.7 µM (active) and 27.3 µM (active).

Take `COc1ccccc1N`: the Potency result was “inactive”.

`O=S(=O)(O)O`: the Potency result is “inactive and 27.3 µM (active)”.

Turning to `CCC(=O)C(CC(C)N(C)C)(c1ccccc1)c1ccccc1` (stereo not given), the Potency is 24.4 µM (active) and 41.5 µM (active).

In the case of `O=C(O)COc1ccc(Cl)cc1Cl`, the Potency entry was “inactive”.

Turning to `O=C(O)CCl`, the Potency result is “inactive”.

Take `Cc1cc(Cl)ccc1N`: the Potency result was “inactive”.

In the case of `COP(=O)(OC)OC=C(Cl)Cl`, the Potency is 9.44 µM (active) and inactive.

In the case of `C1CCC(NC2CCCCC2)CC1`, the Potency entry was “inactive”.

As to `N#CS`, the Potency entry is “inactive”.

For the compound `Nc1ccc(Cl)cc1`, the Potency result is “inactive”.

For the compound `CCCCCCCCCCCCOS(=O)(=O)O`, the Potency entry is “inactive”.

Consider `COP(=O)(OC)C(O)C(Cl)(Cl)Cl` (stereo not given), for which the Potency result was “inactive”.

Regarding `O=c1[nH]c(=O)n(Cl)c(=O)n1Cl`, the Potency result was “inactive”.

On to `O=C(O)c1nc(Cl)ccc1Cl`, for which the Potency entry was “inactive”.

For the compound `CCCC[n+]1ccc(C)cc1`, the Potency entry was “inactive and 54.2 µM (active)”.

On to `C[N+](C)(C)Cc1ccccc1`, for which the Potency result is “inactive”.

Consider `CCCC[N+]1(C)CCCC1`, for which the Potency result is “inactive”.

In the case of `CCC[N+]1(C)CCCC1`, the Potency entry is “inactive”.

With `O=c1nc(O)n(Cl)c(=O)n1Cl`, the Potency result was “inactive”.
